Source: PubChem BioAssay
ELG1 genotoxic = inducers of genotoxicity in HEK293T ELG1-luciferase cells; HEK293T ELG1-luciferase reporter, luminescence, 16 h; Potency, µM (series often up to 46 µM), hits mostly activators; 330,000 tested, 1.3% active; AID 504466; note: nearly all actives have a fitted effect of over 60% in size
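Luminescence read-out: rising ELG1-luciferase signal, reflecting elevated ELG1 protein under genetic stress, flags genotoxic compounds. Cells were treated for 16 hr at 37 °C before ONE-Glo detection.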
ELG1 DNA repair = blocks ELG1-dependent DNA repair in HEK293T cells; HEK293T ELG1-luciferase reporter, luminescence, 16 h; DNA damage induced by 5-fluorouridine; Potency, µM (top dose mostly 46.1 µM), hits mostly inhibitors; 330,000 tested, 2.3% active; AID 504467; note: nearly all actives have a fitted effect of over 55% in size
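Luminescence from the luciferase reporter, measured 30 min after ONE-Glo reagent at room temperature, was the read-out. Beforehand, 2,000 cells per well were exposed for 16 hr at 37 °C to 5-fluorouridine together with compound or vehicle.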
NPC1 promoter act = NPC1 promoter activation; Huh7 NPC1 promoter luciferase reporter, 24 h; Potency, µM (titrated, usually from 9.22 µM), usual class: activators; 320,000 tested, 2.4% active; AID 485313; note: nearly all actives have a fitted effect of over 60% in size
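In 1536-well qHTS, Huh7 cells harboring an NPC1 promoter–luciferase construct received compound for 24 h; activation was quantified by luminescence following luciferase reagent addition.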
SMN2 splice enh = enhancers of SMN2 splice variant expression; 210,000 tested, 2.8% active; Potency, µM (top dose mostly 46.1 µM), usual class: activators; HEK293 SMN2-luciferase splicing reporter, luminescence, 30-36 h; AID 1458; note: nearly all actives have a fitted effect of over 55% in size
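HEK293 cells carry an SMN2 minigene-luciferase reporter in which exon 7 inclusion puts luciferase in frame. Cells were seeded at 2000 cells/well, attached for 10-12 hours, then exposed to compounds for 30-36 hours at 37C before ONE-Glo luminescence.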
FLuc modulator = firefly luciferase modulation, counter-screen for miR-21 project. P08659. AID 588342. purified FLuc, Km substrates, luminescence inhibition. Potency, µM (series often up to 57.5 µM), most hits filed as inhibitors. 360,000 tested, 6.9% active; note: nearly all actives have a fitted effect of over 55% in size
Target sequence (P08659 whole entry, looked up): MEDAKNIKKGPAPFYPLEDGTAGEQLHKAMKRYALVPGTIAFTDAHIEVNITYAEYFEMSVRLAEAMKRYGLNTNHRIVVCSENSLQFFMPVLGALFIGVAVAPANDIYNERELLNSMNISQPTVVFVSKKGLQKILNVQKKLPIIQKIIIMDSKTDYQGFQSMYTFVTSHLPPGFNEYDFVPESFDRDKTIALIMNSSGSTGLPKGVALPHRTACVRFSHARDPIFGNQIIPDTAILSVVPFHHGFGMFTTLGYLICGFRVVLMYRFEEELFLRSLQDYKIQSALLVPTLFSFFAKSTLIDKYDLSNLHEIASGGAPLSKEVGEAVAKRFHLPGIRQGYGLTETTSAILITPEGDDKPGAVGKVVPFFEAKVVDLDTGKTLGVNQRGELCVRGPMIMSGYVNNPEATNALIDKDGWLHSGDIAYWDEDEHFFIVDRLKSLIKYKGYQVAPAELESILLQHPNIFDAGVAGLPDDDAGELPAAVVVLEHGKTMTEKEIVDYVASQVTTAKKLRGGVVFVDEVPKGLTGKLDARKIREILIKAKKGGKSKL
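Biochemical qHTS of compounds, final roughly 60 µM downward over six points, against 10 nM purified firefly luciferase using Km concentrations of substrates (10 uM D-luciferin, 10 uM ATP) in Tris acetate pH 7.5 buffer; luminescence output.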
Rab9 promoter act = activates the Rab9 promoter; Huh7 Rab9 promoter-luciferase reporter, luminescence, 24 h; 320,000 tested, 2.8% active; Potency, µM (top dose mostly 9.22 µM), usual class: activators; note: nearly all actives have a fitted effect of over 60% in size
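Measured in stably transfected Huh7 cells bearing a Rab9 promoter–luciferase construct: 24 h compound treatment at 37 °C, followed by luminescence detection.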
A number is an active result; - = inactive; ? = inconclusive; . = no result shown. The list is not random: actives were taken first. Their share in the collection is about 9.2%. Calls come from the whole dose curve; as a rule, active = well fitted curve in the direction sought with a large enough effect; inconclusive = small, poorly fitted or top-dose-only effect, or another doubt; inactive = no such curve, though single readings can be large; an effect the other way counts as inactive or inconclusive.

SMILES	ELG1 genotoxic	ELG1 DNA repair	NPC1 promoter act	SMN2 splice enh	FLuc modulator	Rab9 promoter act
O=c1[nH]c2ccc(NCc3ccc(-c4ccc(F)cc4)o3)cc2[nH]1	.	.	.	.	-	.
O=C(Oc1oc(-c2ccco2)nc1C=Nc1ccccc1)c1ccoc1	-	?	-	-	-	-
CC/C(=N/Nc1ccccc1)c1cnnc(-c2ccccc2)n1	?	-	-	-	-	-
COc1ccc2c(c1OC)C(=O)OC2Nc1nc(-c2cc3cc(Br)ccc3oc2=O)cs1 (centres undefined)	?	?	2µM	.	21.3µM	1.41µM
Cc1occc1C(=O)Nc1ccc(S(N)(=O)=O)cc1	-	-	-	-	?	-
Nc1cccc(C(=O)OCC(=O)c2ccccc2)c1	?	?	3.2µM	10µM	1.3µM	3.5µM
C/C(=N\Nc1cccc([N+](=O)[O-])c1)c1ccccc1O	?	?	-	.	19µM	?
CCCC(=O)n1nc(-c2cccnc2)nc1NCc1ccccc1	-	-	-	-	-	-
Cc1ccc(-n2cc(CNCCCN3CCCC3=O)c(-c3ccc(F)cc3)n2)cc1	-	-	-	.	?	-
CN(C)c1ccc(/C=C/c2ccc3ccccc3n2)cc1	?	?	-	.	0.0675µM	?
C(=N/n1c2ccccc2c2ccccc21)/c1ccco1	-	-	-	?	-	-
CCN1C(=O)/C(=C\c2cn(CCC#N)nc2-c2ccc(F)cc2)SC1=S	-	15µM	-	-	-	-
O=C(Nc1nccs1)c1cc2cc(Cl)ccc2oc1=O	-	-	-	.	-	-
Cc1c(CCC(=O)NCCCC(=O)O)c(=O)oc2cc3oc4c(c3cc12)CCCC4	-	?	-	.	19µM	-
COc1ccccc1C(=O)ON=C1c2ccccc2-c2ccccc21	-	?	-	-	21µM	-
O=C(NCCN1CCCCC1)c1ccc(Cn2c(SCc3ccccc3)nc3cccnc32)cc1	.	.	.	-	12µM	.
CN(C)c1ccc(/C=N/NC(=O)C(=O)/C=C2\NC3(CCCC3)Cc3ccccc32)cc1	-	11.6µM	-	-	-	-
C=CCNC(=S)NCC	-	-	-	.	-	-
CCCCc1cc(=O)oc2cc(C)cc(OCC(=O)N3C[C@H]4C[C@@H](C3)c3cccc(=O)n3C4)c12	-	-	-	.	-	-
O=C(Nc1ccccc1O)c1cccc(NC(=O)c2ccco2)c1	-	11.6µM	-	.	?	-
O=C(NNC(=O)c1ccc2c(=O)n3c(nc2c1)CCC3)c1ccc(Cl)cc1	-	-	-	.	-	-
CCOC(=O)N/N=C\c1ccc([N+](=O)[O-])s1	-	21µM	-	-	-	-
Fc1c(F)c(F)c(/C=N/NC(=S)Nc2cccnc2)c(F)c1F	-	?	-	-	-	-
O=Cc1ccc(-c2ccc(Cl)cc2Cl)[nH]1	-	?	-	.	?	-
CC1CCN(C(=O)CCCC(=O)N2CCC(C)CC2)CC1	-	-	?	.	9.5µM	-
SMILES	ELG1 genotoxic	ELG1 DNA repair	NPC1 promoter act	SMN2 splice enh	FLuc modulator	Rab9 promoter act
Cc1c(C(=O)NCc2ccccc2)oc2ccc(S(=O)(=O)N3CCC4(CC3)OCCO4)cc12	-	4.1µM	-	-	-	-
Cc1cccc(CC(=O)Nc2ccc3nc(N4CCC(C)CC4)cc(C)c3c2)c1	.	.	.	-	-	.
C/C(N)=C(/C#N)C(=O)CSc1nnc(Nc2cccc(C)c2C)s1	-	?	?	?	16.9µM	?
Cc1ccc(NC(=O)Cn2nnc(C(=O)Nc3ccc(C)c(C)c3)c2N)cc1	-	-	-	-	?	-
CCN(CC)C(=O)C(Oc1ccc(S(=O)(=O)N2CCCC2)cc1[N+](=O)[O-])c1ccccc1 (centres undefined)	-	-	-	.	-	-
Cc1ccc(-c2nc3ccccc3[nH]2)cc1NC(=O)/C=C/c1ccco1	-	?	-	-	8.49µM	?
COc1cccc(NC(=O)c2csc3c2CCCC3)c1	?	?	?	14µM	9.5µM	?
COc1ccccc1C(=O)Nc1ccc2c(c1)OCO2	14.6µM	?	?	-	13.5µM	2.51µM
CC(=O)c1c(C)[nH]c(-c2ccccc2)c1C	?	-	-	?	?	-
Cc1ccc(-n2c(C)cc(C(=O)COC(=O)c3c(C)noc3C)c2C)cc1	-	?	?	-	3.4µM	?
COc1ccc(CCNC(=O)c2cccs2)cc1OC	-	-	-	-	-	-
CCOC(=O)CNC(=O)CSc1nc(-c2ccccc2)ns1	-	-	-	-	?	-
COc1cc(Cl)ccc1OCc1cc(C(=O)N(C)Cc2cccc3cnccc23)no1	-	-	?	.	13µM	?
COc1cccc(N2CCN(C(=O)c3cc(-c4ccccc4)nc4c3cnn4C(C)C)CC2)c1	-	11.6µM	.	.	.	.
COCCn1c(C)cc(O)c(C(c2cccc(F)c2)N2CCN(c3ccccc3)CC2)c1=O (centres undefined)	.	.	.	.	-	.
COc1cc([N+](=O)[O-])cc(/C=N/NC(=O)Cn2nc(C)cc2C)c1O	-	-	-	.	-	-
O=c1c2ccccc2oc2cc(-c3ccc(CN4CCOCC4)cc3)ccc12	-	?	2.2µM	.	6.7µM	?
Cc1ccc(/C(N)=N/OC(=O)N2CCOCC2)cc1	-	-	-	-	?	-
CCOc1ccc(NC(=O)Nc2ccccc2C(N)=O)cc1	-	-	-	-	1.2µM	-
O=C(NC1CCCC1)C(c1ccc(F)cc1)N(Cc1ccccc1)C(=O)c1csnn1 (centres undefined)	-	-	-	.	-	-
NS(=O)(=O)c1ccc2nc(NC(=O)c3ccc(Br)o3)sc2c1	?	?	?	17.8µM	9.53µM	?
CN1CCN(C(=O)c2ccccc2NC(=O)c2sc3ccccc3c2Cl)CC1	-	-	-	.	?	-
Cc1cc(OCC(=O)Nc2cc(-c3nc4ccccc4[nH]3)ccc2C)ccc1Cl	.	.	.	-	-	.
CN(C)c1ccc(Nc2nc(N)c([N+](=O)[O-])c(N3CCOCC3)n2)cc1	-	16µM	-	-	?	-
N#Cc1c(N)nc2c(c1-c1cccnc1)CCCCC2	-	13µM	-	-	-	-
Cc1cccc(C(=O)NC(=S)NNC(=O)c2cccs2)c1	-	20.6µM	-	-	-	-
O=c1[nH]cnc2cc(-c3ccc(Br)cc3)sc12	?	?	2.51µM	.	7.57µM	2.82µM
O=C(O)c1cc(N/N=C/c2ccc3c(c2)OCO3)ccc1Cl	?	?	0.282µM	4.47µM	0.757µM	0.1µM
Nc1nc2c(c(=O)[nH]1)C(c1ccccc1)C1=C(N2)c2ccccc2C1=O (centres undefined)	-	?	-	.	-	-
Cc1ccc2c(=O)cc(C(=O)Nc3ccc(S(=O)(=O)N4CCCCC4)cc3)oc2c1	.	.	.	-	-	.
